Each structure is given as a SMILES string. Records with an inconclusive call do not appear. A call without a number means that no potency is given here. Values without a mark were called inactive. The source made the active and inactive calls. The call rests on the fitted dose curve; in most records, active means well fitted activation curve with a large enough effect in the repeat runs; inconclusive means weak or mixed curves; inactive means flat fitted curve, though single readings scatter.

This assay can be described thus: A CellTox Green Cytotoxicity Assay to monitor cytotoxicity in HEK293 cells - 16 hour (AID 1224888). Further: nearly all actives have a fitted effect of over 35% in size. As to conditions: CellTox Green fluorescence; series mostly up to 76.8 µM; activity change: at the top concentration. The text has this:
National Center for Advancing Translational Sciences [NCATS]
NIH Chemical Genomics Center [NCGC]
U.S. Environmental Protection Agency [EPA]
National Institutes of Environmental Health Sciences [NIEHS]
National Toxicology Program [NTP]
Cell-based models are critical for drug discovery. Determining the natural cytotoxic effects resulting from test compounds is an essential research activity. A CellTox Green Cytotoxicity Assay to monitor cytotoxicity in real time of continues cell culture during 40 hours of the compound treatment was used to screen Tox21 10K library compounds in Hek293 cells. CellTox Green Cytotoxicity Assay is a nonlytic, homogeneous, biofluorescent method to measure cytotoxicity in cell culture after experimental manipulation. The assay system uses a proprietary asymmetric cyanine dye that is excluded from viable cells but preferentially stains the dead cell's DNA. […] Viable cells produce no appreciable increases in fluorescence. Therefore, the fluorescence signal produced by the binding interaction with dead cell DNA is proportional to cytotoxicity.
The mixture of Hek293 cell suspension and reagents were dispensed at 600cells/6 ul/well in 1536-well tissue culture treated black solid bottom plates using a Multidrop dispenser. After the assay plates were incubated at a 37 C/5% CO2 incubator for 5 hours, 23 nL of compounds dissolved in DMSO, positive and negative controls was transferred to the assay plate by a pintool work station. The plates were incubated at 37 C for 40 hours. The fluorescence intensity were measured at 0h, 8h, 16h, 24h, 32h and 40h time points using ViewLux plate reader during compound treatment.
With `OCCCCO`, the Potency entry was “inactive”.

In the case of `O=C(O)C1C(C(=O)O)C2(Cl)C(Cl)=C(Cl)C1(Cl)C2(Cl)Cl` (stereo not given), the Potency result is “inactive”.

Turning to `Cc1cccc(N)c1C`, the Potency result was “inactive”.

In the case of `Cc1cccc(N)c1`, the Potency entry is “inactive”.

Take `NNc1ccccc1`: the Potency entry is “inactive”.

On to `CSc1nnc(C(C)(C)C)c(=O)n1N`, for which the Potency result is “inactive”.

For `Cl/C=C/Cl`, the Potency result is “inactive”.

As to `C=CC(=O)OCC(CC)CCCC` (stereo not given), the Potency entry was “inactive”.

Take `OC[C@@H](O)[C@H]1O[C@@H]2O[C@H](C(Cl)(Cl)Cl)O[C@@H]2[C@H]1O`: the Potency entry is “inactive”.

Consider `Nc1cccc(Cl)c1`, for which the Potency entry is “inactive”.

On to `CC12CC1(C)C(=O)N(c1cc(Cl)cc(Cl)c1)C2=O` (stereo not given), for which the Potency result is “inactive”.

As to `Nc1nc(N)nc(NC2CC2)n1`, the Potency result was “inactive”.

For `CCOP(=S)(OCC)Oc1ccc([N+](=O)[O-])cc1`, the Potency entry was “inactive”.

`OCC(O)CCl` (stereo not given): the Potency entry was “inactive”.

For the molecule `Cc1ccc(N)cc1`, the Potency result is “inactive”.

`CNC(=O)O/N=C/C(C)(C)S(C)(=O)=O`: the Potency entry was “inactive”.

Take `Oc1ccc(Cl)cc1`: the Potency result is “inactive”.

`Cc1ccc(O)c(C)c1`: the Potency result was “inactive”.

As to `C[C@]12CC[C@H](O)CC1=CC[C@@H]1[C@@H]2CC[C@]2(C)C(=O)CC[C@@H]12`, the Potency result is “inactive”.

For the molecule `O=S(=O)(O)OOS(=O)(=O)O`, the Potency result was “inactive”.

Turning to `C=CCN=C=S`, the Potency entry was “inactive”.

Regarding `COc1cc(-c2ccc(N)c(OC)c2)ccc1N`, the Potency result was “inactive”.

In the case of `Cc1cc(O)ccc1Cl`, the Potency entry was “inactive”.

For `CC[N+](=O)[O-]`, the Potency entry is “inactive”.

On to `O=C/C=C/c1ccccc1`, for which the Potency result is “inactive”.

With `FC(F)(F)c1ccc(Cl)cc1`, the Potency result was “inactive”.

Take `CN(C)C(=O)Nc1cccc(C(F)(F)F)c1`: the Potency entry is “inactive”.

As for `[N-]=[N+]=CC(=O)OC[C@H](N)C(=O)O`, the “activity change” value is -1.48% [at 35.3 µM, stronger effect = higher value].

On to `CN1C(=O)CCS(=O)(=O)C1c1ccc(Cl)cc1` (stereo not given), for which the Potency result was “inactive”.

Consider `CCOC(=O)CC(SP(=O)(OC)OC)C(=O)OCC` (stereo not given), for which the Potency entry was “inactive”.

Regarding `Nc1ccc([As](=O)(O)O)cc1`, the Potency entry is “inactive”.

Consider `Cc1cccc(C)c1N`, for which the Potency entry is “inactive”.

Take `CN(C)CCC#N`: the Potency entry is “inactive”.

For the molecule `O=[N+]([O-])c1ccc(Cl)cc1`, the Potency result is “inactive”.

Regarding `C=CC(=O)OCCCCCC(C)C`, the Potency entry is “inactive”.

On to `CCOP(=S)(OCC)Oc1cc(C)nc(C(C)C)n1`, for which the Potency result was “inactive”.

With `CN(C)C(=O)Cl`, the Potency entry is “inactive”.

In the case of `O=P1(NCCCl)OCCCN1CCCl` (stereo not given), the Potency result is “inactive”.

Turning to `C=CC#N`, the “activity change” value was -8.89%.

For the molecule `Sc1ccccc1`, the Potency result was “inactive”.

For the origin of these results see PubChem BioAssay (Tox21).
